Screens (PubChem)
A selection: hits, their analogues and other compounds. The true share with any hit is near 1.8%.
Vif-A3F inh = inhibitors of Vif-A3F interaction | HeLa A3F-eYFP + Vif (tagged APOBEC3F with the HIV-1 protein that degrades it), YFP fluorescence increase | Potency, µM (highest dose often 46.1 µM), inactives show at the top dose activity, negative = active | 390,000 compounds, 0.2% hits | AID 602313; note: % of control where 0% means no effect; nearly all actives have a fitted effect of over 65% in size
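HeLa cells stably expressing Vif plus C-terminally eYFP-tagged A3F were seeded, incubated overnight at 37 deg C, dosed with compound, incubated overnight again at 37 deg C. Yellow fluorescence (Ex 488/Em 500-530) reported blocked Vif-mediated A3F-eYFP degradation.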
Vif-APOBEC3G blk = inhibitors of Vif-APOBEC3G interaction | Q9HC16 | HeLa A3G-eYFP + Vif (tagged APOBEC3G with the HIV-1 protein that degrades it), YFP fluorescence, overnight | Potency, µM (titrated, usually from 46.1 µM), for inactives: at the top dose activity, negative = active, actives largely listed as inhibitors | 410,000 compounds, 0.076% hits | AID 602310; note: % is set by controls: 0 for no effect and ±100 for the full control effect; nearly all actives have a fitted effect of over 60% in size
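HeLa cells stably expressing Vif and C-terminally eYFP-tagged A3G, seeded overnight at 37 deg C, then exposed to compound by pintool overnight at 37 deg C. Rise in yellow fluorescence (Ex 488/Em 500-530, Acumen) marks blocked Vif-driven A3G degradation.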
TrxR1 inh = rat TrxR1 inhibition. Potency, µM (series often up to 114 µM), for the others: at the top dose activity change, negative = inhibition, hits mostly inhibitors. 390,000 compounds, 1% hits. O89049. recombinant rTrxR1, NADPH fluorescence consumption, selenite substrate; note: % is set by controls: 0 for no effect and ±100 for the full control effect; nearly all actives have a fitted effect of over 65% in size
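Rat TrxR1 (90 nM in the dispensed reagent) was pre-reduced with 400 uM NADPH for 5 min at room temperature, then incubated with compound for 15 min. After 400 uM selenite was added, NADPH fluorescence (Ex 340/Em 450 nm) was followed for 8 min.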
TrxR1 substrate = is turned over as a substrate by rat TrxR1; purified TrxR1 substrate turnover, NADPH consumption readout; AID 588456; O89049; Potency, µM (top dose mostly 114 µM), inactives show at the highest dose activity change, negative = substrate turnover; 390,000 compounds, 0.01% hits; note: % is set by controls: 0 for no effect and ±100 for the full control effect; nearly all actives have a fitted effect of over 50% in size
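Rat TrxR1, dispensed at 90 nM, was prereduced with 400 uM NADPH (final) for 5 min at ~22 deg C, then incubated with compound 15 min before 400 uM selenite. A first-read NADPH fluorescence drop versus no-compound background flagged substrates.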
VDR inh = vitamin D3 receptor (human) inhibition | P11473 | VDR-SRC2-3 peptide fluorescence polarization, 2 h | 400,000 compounds, 0.93% hits | AID 504847 | Potency, µM, inactives show max response, negative = inhibition, hits mostly inhibitors; note: % is set by controls: 0 for no effect and ±100 for the full control effect
Target sequence (P11473 whole entry, looked up): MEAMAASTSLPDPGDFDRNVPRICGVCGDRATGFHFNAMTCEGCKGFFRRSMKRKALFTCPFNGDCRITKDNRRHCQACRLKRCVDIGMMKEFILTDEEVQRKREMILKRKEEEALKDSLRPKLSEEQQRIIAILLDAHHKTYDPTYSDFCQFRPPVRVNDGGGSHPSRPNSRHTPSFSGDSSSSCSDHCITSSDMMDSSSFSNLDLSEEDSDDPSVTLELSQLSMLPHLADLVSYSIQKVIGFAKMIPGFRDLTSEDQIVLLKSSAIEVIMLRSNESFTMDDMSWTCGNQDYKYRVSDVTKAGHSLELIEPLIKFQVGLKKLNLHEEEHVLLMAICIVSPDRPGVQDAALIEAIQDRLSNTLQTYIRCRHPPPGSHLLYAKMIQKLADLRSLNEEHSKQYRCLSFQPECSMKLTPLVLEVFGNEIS
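Inhibition of the VDR/SRC2-3 peptide interaction is quantified by fluorescence polarization. Compounds (23 nl, pintool) incubate with the reagents for 2 hours at ambient room temperature.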
The depositor's hits bear a star; i = inactive; ? = inconclusive; nt = not tested or not shown; [ ] = another dose, or the depositor's remark. Calls come from the whole dose curve; as a rule, active = well fitted curve in the direction sought with a large enough effect; inconclusive = small, poorly fitted or top-dose-only effect, or another doubt; inactive = no such curve, though single readings can be large; an effect the other way counts as inactive or inconclusive. Potency is the fitted concentration of half-maximal effect.

SMILES	Vif-A3F inh	Vif-APOBEC3G blk	TrxR1 inh	TrxR1 substrate	VDR inh
CCCCS(=O)(=O)c1oc(-c2ccc(F)cc2)nc1S(=O)(=O)c1ccccc1	1.4%	?	1.12µM*	-2.7%	?
CC(=O)N1CC[n+]2c(-c3ccc(Cl)cc3Cl)csc21	-12.3%	-10.5%	12.8%	-7.2%	39.8µM*
C#CCOCCOCCOCCNc1nc(N2CCN(C(=O)[C@H](CCC(=O)O)n3cc(C(N)CC(C)C)nn3)CC2)nc(N2CCN(C(=O)[C@H](Cc3cc4ccccc4[nH]3)n3cc(C(N)CC(C)C)nn3)CC2)n1 (some centres undefined)	4.3%	-5.2%	28.2µM*	4.8%	4.8%
COC1=CC(=O)C(C2CC(=O)c3c(O)cc(O)cc3O2)=CC1=O (centres undefined)	4.8%	0.6%	?	7.9%[11.4 µM]	79.4µM*
COc1ccc(C(=O)/C=C/c2ccccc2)cc1	nt	nt	nt	nt	25.1µM*
CCOC(=O)N/N=C\c1ccc([N+](=O)[O-])o1	-2.0%	-9.0%	7.08µM*	-6.1%	28.9%
O=c1cc(-c2cccc(-c3ccc(C(F)(F)F)cc3)c2)c2cc3c(cc2o1)OCO3	nt	nt	nt	nt	-1.9%
Cc1ccc(-c2cc(C(=O)NCCCn3ccnc3)c3cc(Br)ccc3n2)o1	3.0%	-2.1%	14.1µM*	26.5%[57.1 µM]	-5.7%
CCOC(=O)C1=C(C)N=c2s/c(=C/c3ccc(OCC(=O)O)cc3)c(=O)n2C1c1ccc(F)cc1 (centres undefined)	9.4%	0.2%	-3.5%	-10.9%	70.8µM*
Cc1cccc(N2C(=O)CC(Sc3nnc(C)s3)C2=O)c1 (centres undefined)	-2.1%	1.2%	20µM*	0.2%	-18.0%
COc1cc(CN2CCN(S(=O)(=O)c3ccccc3)CC2)cc(OC)c1O	-8.2%	-1.4%	20µM*	1.5%	-14.7%
O=C1NN(C(=O)Nc2ccc(Br)cc2)C(c2ccccc2)C1c1ccccc1 (centres undefined)	nt	nt	nt	nt	-17.4%
O=S(=O)(Nc1cc(Sc2ncn[nH]2)c(O)c2ccccc12)c1ccccc1	-0.8%	?	11.2µM*	25.1µM*	?
O=C1S/C(=C\C=C\c2ccco2)C(=O)N1c1ccccc1	?	-10.2%	50.1µM*	-0.1%	0.8%
CC1(C)C(=O)C=CC(=O)C(C)(C)C(=O)C=CC(=O)C(C)(C)C2=CC=C(O2)C(C)(C)C(=O)C=CC1=O	-14.5%	-0.5%	15.8µM*	-7.5%	?
COc1ccc(/C=N/NC(=O)CNC(=O)/C=C/c2ccco2)cc1OC	8.8%	0.5%	31.6µM*	1.7%	-3.5%
Cc1ccc(/C=C/C(=O)N2CCN(Cc3ccccc3)CC2)o1	-3.8%	-3.6%	44.7µM*	-9.2%	-8.0%
COC(=O)c1ccc(-c2nc(O)c(C)s2)cc1	0.1%	-11.5%	12.9%	11.1%	79.4µM*
CN(C)c1nc(=NCc2ccco2)ss1	2.5%	-21.6%	6.9%[2.29 µM]	11.5%[57.1 µM]	28.2µM*
Cc1cc2n(n1)SC(Nc1cc(Cl)ccc1Cl)N2 (centres undefined)	-4.3%	-20.1%	7.08µM*	1.3%	-18.4%
CC(C)N1CCc2c(sc(NC(=O)CCS(=O)(=O)c3ccccc3)c2C#N)C1	1.3%	-0.4%	10µM*	-7.0%	-7.0%
CCn1c(SCC(=O)N/N=C/C=C/c2ccco2)nc2ccccc21	?	-15.5%	44.7µM*	-9.0%	?
C(=C\c1c[nH]c2ccccc12)/c1nccc2ccccc12	nt	8.91µM*	1.3%	-4.2%	nt
CCc1oc(C(=O)O)cc1CN(CC)CC	-4.9%	1.9%	7.1%	-2.6%	-3.8%
O=C(Nc1ccc(F)cc1C(F)(F)F)C1CCN(c2ncccn2)CC1	-1.4%	4.6%	17.5%	4.6%	0.2%
SMILES	Vif-A3F inh	Vif-APOBEC3G blk	TrxR1 inh	TrxR1 substrate	VDR inh
O=C(Nc1cccc(S(=O)(=O)NC2=NCCC2)c1)c1cc(-c2ccco2)nc2ccccc12	2.4%	4.9%	?	62.7%	-19.7%
Cc1ccc(-c2c(C3C4C=CCC(C)C4C(=O)N3Cc3ccccc3)ccc3ccccc23)cc1 (centres undefined)	nt	-6.0%	29.3%[57.1 µM]	-0.4%	-16.3%
C[C@@H]1O[C@@H](O[C@@H]2C(=O)c3c(O)cc(O)cc3O[C@H]2c2ccc(O)c(O)c2)[C@H](O)[C@H](O)[C@H]1O	0.5%	11.2µM*	7.2%[57.1 µM]	-8.4%	8.6%
O=c1[nH][nH]c2c(N=Cc3ccccc3O)ccc(F)c12	-4.7%	0.2%	3.16µM*	5.9%	?
CCN(CC)S(=O)(=O)c1cc([N+](=O)[O-])ccc1N=Nc1c(O)[nH]c2ccccc12	12.6µM*	-12.8%	-4.9%	-5.8%	-22.3%
COc1cccc(-c2nc(SCC(=O)NC3CCCC3)c(-c3ccc(F)cc3)[nH]2)c1	7.2%	0.9%	1.5%	-0.7%	-0.8%
Cc1nn(C)c(C(=O)Sc2ccccc2)c1[N+](=O)[O-]	-1.4%	-1.4%	?	-19.8%	-27.9%
Nc1[nH]c(=S)nc2nnsc12	nt	-9.2%	-6.3%	-0.5%	nt
COc1ccc(S(=O)(=O)n2nc(OC(=O)c3ccccc3)cc2N)cc1	4.9%	2.1%	-16.2%[57.1 µM]	-4.0%[57.1 µM]	-13.5%
CC1(C)CC(=O)C2=C(C1)NC(Nc1nc3ccccc3o1)=NC2c1ccccc1 (centres undefined)	nt	2.0%	12.3%	12.2%	9.8%
COC(=O)c1ccc(-c2ccc(/C=N/N3C(=O)C4C5C=CC(C6CC56)C4C3=O)o2)cc1 (centres undefined)	-10.0%	-3.4%	20µM*	20.9%	-29.7%
CS(=O)(=O)N1CCN(c2ccc([N+](=O)[O-])cc2F)CC1	6.3%	-2.6%	4.4%[57.1 µM]	-1.1%[57.1 µM]	-7.7%
CCc1ccc(S(=O)(=O)Nc2ccc3[nH]c(=O)sc3c2)cc1	6.2%	0.4%	16.7%[57.1 µM]	-1.6%[57.1 µM]	14.5%
c1cc2c(cc1C1CCCN1)OCCCO2 (centres undefined)	nt	-1.2%	44.7µM*	3.7%	9.1%
COc1ccc(CCNC(=O)Cn2cc(S(=O)(=O)Cc3ccccc3F)c3ccccc32)cc1OC	1.4%	-1.0%	8.4%	-0.5%	8.2%
Cc1sc(N)c(C(=O)c2cccc(C(F)(F)F)c2)c1C	nt	nt	nt	nt	25.1µM*
CC1(C(=O)N/N=C/c2ccc([N+](=O)[O-])o2)CC1(Br)Br (centres undefined)	4.3%	-25.1%	44.7µM*	-7.3%	-15.6%
O=C(O)c1ccc(S(=O)(=O)/N=C2\C=C(Nc3ccccc3F)C(=O)c3ccccc32)cc1	3.3%	-16.8%	43.0%	?	31.6µM*
CCCCC#Cc1nc(NC)c2ncn([C@@H]3O[C@H](CO)[C@@H](O)[C@H]3O)c2n1	nt	nt	-3.7%[57.1 µM]	-0.2%[57.1 µM]	-3.2%
CC(C)c1ccc(Nc2ncnc3c2c(-c2ccccc2)cn3-c2ccccc2)cc1	0.8%	-2.3%	33.0%[57.1 µM]	8.9%[57.1 µM]	3.5%
